# Results taken from PubChem BioAssay (NCATS).
# Values without a mark were called inactive. Inconclusive results are not listed. Entries that show only a call come without a potency. Active and inactive are the calls of the source. Unless noted, calls follow the shape of the dose curve; as a rule, active = well fitted curve in the direction sought with a large enough effect; inconclusive = small, poorly fitted or top-dose-only effect, or another doubt; inactive = no such curve, though single readings can be large; an effect the other way counts as inactive or inconclusive.
# Experiments:
# [1] = AP1 Signaling Pathway (AID 357; active = well fitted curve in either direction with a large enough effect, not every such curve was filed as active); conditions: ME-180 AP-1-bla reporter, EGF-induced, beta-lactamase ratio, 5 h; at 7.69 µM (top of the series) unless noted
# Outline: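 AP-1-bla ME-180 cells with beta-lactamase reporter under AP-1 response element, stimulated with EC50 EGF; compounds titrated, 5 hours at 37 degrees Celsius. CCF4 read at 460/530 nm ratio; positive and negative modulators judged by AC50.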
# [2] = target: Cytochrome P450 1A2 (Homo sapiens) (UniProt P05177); experiment: p450-cyp1a2 (AID 410; calls by dose curve); conditions: recombinant CYP1A2, luciferin-ME demethylation, luminescence; series mostly up to 11.4 µM
# Sequence of Cytochrome P450 1A2 (Homo sapiens) (P05177 whole entry, looked up): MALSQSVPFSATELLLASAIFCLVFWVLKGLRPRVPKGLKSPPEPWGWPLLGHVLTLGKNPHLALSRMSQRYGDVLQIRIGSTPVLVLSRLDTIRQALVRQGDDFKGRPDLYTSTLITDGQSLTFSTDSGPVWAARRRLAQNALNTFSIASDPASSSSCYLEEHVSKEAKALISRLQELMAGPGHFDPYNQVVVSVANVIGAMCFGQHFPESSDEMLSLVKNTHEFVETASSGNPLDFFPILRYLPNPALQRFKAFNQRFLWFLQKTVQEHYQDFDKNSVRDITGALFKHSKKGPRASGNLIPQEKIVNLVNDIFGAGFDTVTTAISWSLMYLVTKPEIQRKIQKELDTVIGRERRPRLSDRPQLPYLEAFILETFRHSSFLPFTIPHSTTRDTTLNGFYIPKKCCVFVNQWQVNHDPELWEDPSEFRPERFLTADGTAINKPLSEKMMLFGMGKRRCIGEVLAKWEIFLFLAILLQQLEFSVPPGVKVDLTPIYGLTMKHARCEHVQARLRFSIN
# Outline: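 20nM CYP1A2, 100uM Luciferin-ME (=Km), 100mM KPO4; cpd 10 min RT; +NADPH regen, 60 min RT; stop/detect 20 min; luminescence. Normalized to furafylline 57 uM = full inhibition.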
# [3] = NFAT Signaling Pathway (AID 444; active = well fitted curve in either direction with a large enough effect, not every such curve was filed as active;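 also: carbachol stimulus at about its EC50 of 1 µM final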); conditions: Jurkat NFAT-bla M1, carbachol, beta-lactamase ratio, 5 h; at 7.69 µM (top of the series) unless noted
# Outline: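 Jurkat cells with NFAT-driven β-lactamase reporter and co-expressed M1 receptor, stimulated with carbachol (final 1 uM, ~EC50), compound titration, 5 h at 37 °C. CCF4 loaded 1 h at RT; 460/530 nm ratio gave %activity and AC50.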
# [4] = Stat Signaling Pathway (AID 446; active = well fitted curve in either direction with a large enough effect, not every such curve was filed as active;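 also: ME-180 cervical cancer cells given 40 pM IL-6 alongside compound; SIE-controlled beta-lactamase reporter measured as 460/530 nm FRET emission ratio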); conditions: ME-180 SIE beta-lactamase reporter, IL-6 stimulated, 5 h; at 7.69 µM (top of the series) unless noted
# Outline: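 Emission at 460 and 530 nm (excitation 405 nm) reports SIE-controlled beta-lactamase in ME-180 cells. Cells received compound with 40 pM IL-6 for 5 hrs at 37 C; data scaled between 300 pM IL-6 and 125 nM JAK-inhibitor controls.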
# [5] = target: Glucocorticoid receptor (Homo sapiens) (UniProt P04150); experiment: GR-GFP Redistribution (AID 450;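 active = compounds whose dose series gives a full or clear partial fitted curve of increased nuclear translocation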; also: potency is read from the fitted curve at half-maximal effect); conditions: U2OS GR-GFP nuclear translocation, laser cytometry, 2 h
# [6] = target: Glucocorticoid receptor (Homo sapiens) (UniProt P04150); experiment: GR-EFC Redistribution (AID 451; calls by dose curve; also: potency is read from the fitted curve at half-maximal effect); conditions: CHO-K1 GR-EFC translocation, beta-gal luminescence, 2 h
# Outline: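 CHO-K1 cells expressing nuclear EA and GR-ED fragments of b-gal; compounds titrated up to 46 uM final, 2 h at 37 C. GR nuclear translocation read as complemented b-gal luminescence after 1 h RT detection.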
# [7] = target: Mitogen-activated protein kinase 10 (Mus musculus) (UniProt Q61831); experiment: JNK3 AlphaScreen Assay (AID 530; active = well fitted curve in either direction with a large enough effect, not every such curve was filed as active;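 also: kinase came from lysate of stimulated human HepG2 cells; signal reports phosphorylation of biotinylated GST-cJun 1-79 at Ser73 with 10 µM ATP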); conditions: JNK3 lysate, c-Jun phosphorylation; series mostly up to 11.4 µM
# Outline: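 HepG2 lysate (IL-1b/TNFa pre-activated) + biotin-GST-cJun 1-79 + anti-pSer73 cJun; cpd titration, 15 min RT; ATP 10 uM start; Tris pH 7.6, MgCl2, DTT, vanadate; beads in EDTA buffer; AlphaScreen.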
# [8] = target: 3',5'-cyclic-AMP phosphodiesterase 4B (Homo sapiens) (UniProt Q07343); experiment: qHTS Assay for Inhibitors of PDE-IV (AID 607; active = well fitted activation curve with a large enough effect in the main read-out, with a control signal flat, not every such curve was filed as active); conditions: HEK293 ACTOne CNG channel cells, membrane potential fluorescence; series mostly up to 22.9 µM
# Sequence of 3',5'-cyclic-AMP phosphodiesterase 4B (Homo sapiens) (Q07343 whole entry, looked up): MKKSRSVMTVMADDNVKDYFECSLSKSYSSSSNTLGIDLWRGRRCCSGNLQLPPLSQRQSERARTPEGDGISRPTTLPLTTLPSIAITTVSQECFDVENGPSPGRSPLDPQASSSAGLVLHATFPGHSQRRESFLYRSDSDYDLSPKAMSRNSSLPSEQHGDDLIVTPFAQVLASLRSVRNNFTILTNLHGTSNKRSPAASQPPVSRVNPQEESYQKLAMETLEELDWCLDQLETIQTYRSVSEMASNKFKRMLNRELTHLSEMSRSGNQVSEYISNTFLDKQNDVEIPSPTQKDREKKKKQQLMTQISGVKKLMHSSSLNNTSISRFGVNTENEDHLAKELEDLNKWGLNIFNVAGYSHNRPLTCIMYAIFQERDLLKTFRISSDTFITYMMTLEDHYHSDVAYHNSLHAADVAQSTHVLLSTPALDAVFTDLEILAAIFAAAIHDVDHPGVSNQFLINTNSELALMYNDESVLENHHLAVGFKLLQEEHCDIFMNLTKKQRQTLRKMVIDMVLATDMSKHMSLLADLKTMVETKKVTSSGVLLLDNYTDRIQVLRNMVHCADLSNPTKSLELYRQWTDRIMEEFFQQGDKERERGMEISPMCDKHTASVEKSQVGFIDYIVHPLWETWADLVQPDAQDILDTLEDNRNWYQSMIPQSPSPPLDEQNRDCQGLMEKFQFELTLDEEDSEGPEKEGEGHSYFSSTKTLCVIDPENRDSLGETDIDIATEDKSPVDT
# Outline: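 The readout is membrane depolarisation from a cAMP-sensing CNG channel, detected with a potential dye at ex 535/em 590. Cells were HEK293-derived (endogenous PDE-IV) at 1000 cells/well, titrated up to 22.9 uM final.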
# [9] = target: Guanine nucleotide-binding protein G(i) subunit alpha-1 (Homo sapiens) (UniProt P63096); experiment: qHTS Assay for Inhibitors of RGS12 GoLoco Motif Activity (Green Fluorophore) (AID 879); conditions: Galphai1/FITC-RGS12 GoLoco peptide, fluorescence polarization; series mostly up to 57.1 µM;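 also: negative values mean loss of peptide binding seen as reduced polarization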
# Sequence of Guanine nucleotide-binding protein G(i) subunit alpha-1 (Homo sapiens) (P63096 whole entry, looked up): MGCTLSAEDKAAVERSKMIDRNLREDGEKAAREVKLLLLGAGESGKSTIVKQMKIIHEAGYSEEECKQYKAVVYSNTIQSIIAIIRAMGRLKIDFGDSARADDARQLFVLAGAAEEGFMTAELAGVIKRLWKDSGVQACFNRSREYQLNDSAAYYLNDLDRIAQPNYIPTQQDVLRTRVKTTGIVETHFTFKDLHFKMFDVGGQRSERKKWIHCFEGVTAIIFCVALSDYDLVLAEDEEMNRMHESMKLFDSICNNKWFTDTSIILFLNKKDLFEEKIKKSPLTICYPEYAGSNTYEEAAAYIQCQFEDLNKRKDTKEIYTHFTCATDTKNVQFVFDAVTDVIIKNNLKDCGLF
# Outline: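 A drop in FITC polarization marked displacement of the FITC-tagged RGS12 GoLoco peptide (10 nM) from Gαi1 (50 nM). Compounds were incubated 10 min at room temperature in Tris pH 7.5 buffer containing 150 mM NaCl, 0.1 mM GDP and 0.05% NP40; unlabeled peptide titration served as control.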
# [10] = target: Cytochrome P450 2C9 (Homo sapiens) (UniProt P11712); experiment: qHTS Assay for Inhibitors and Substrates of Cytochrome P450 2C9 (AID 883); conditions: recombinant CYP2C9, luciferin-H luminescence, 60 min; series mostly up to 11.4 µM; also: nearly all actives have a fitted effect of over 60% in size; also: potency is read from the fitted curve at half-maximal effect
# Outline: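 Signal: luciferase luminescence reporting luciferin produced by CYP2C9. Conditions: 10nM enzyme, Luciferin-H 100uM at KM, 25mM KPO4, 37C, 60 min NADPH-driven reaction. Reference: 57uM sulphaphenazole as 100% inhibition.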
# [11] = target: Cytochrome P450 2D6 (Homo sapiens) (UniProt P10635); experiment: qHTS Assay for Inhibitors and Substrates of Cytochrome P450 2D6 (AID 891); conditions: recombinant CYP2D6, luciferin-ME EGE luminescence; series mostly up to 11.4 µM; also: nearly all actives have a fitted effect of over 60% in size; also: potency is read from the fitted curve at half-maximal effect;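 as to activity change, negative = inhibition: luciferin methyl ether substrate demethylated by CYP2D6 with NADPH regeneration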
# Outline: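 Luminescent read-out of luciferin formed by 5 nM human CYP2D6 demethylating 30 uM Luciferin-ME EGE (Km level) over 60 min at room temperature after NADPH regeneration addition. Data normalized to full inhibition by 1.43 uM quinidine.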
# [12] = target: Cytochrome P450 2C19 (Homo sapiens) (UniProt P33261); experiment: qHTS Assay for Inhibitors and Substrates of Cytochrome P450 2C19 (AID 899); conditions: recombinant CYP2C19, luciferin-H EGE luminescence; series mostly up to 11.4 µM; also: nearly all actives have a fitted effect of over 60% in size; also: potency is read from the fitted curve at half-maximal effect
# Sequence of Cytochrome P450 2C19 (Homo sapiens) (P33261 whole entry, looked up): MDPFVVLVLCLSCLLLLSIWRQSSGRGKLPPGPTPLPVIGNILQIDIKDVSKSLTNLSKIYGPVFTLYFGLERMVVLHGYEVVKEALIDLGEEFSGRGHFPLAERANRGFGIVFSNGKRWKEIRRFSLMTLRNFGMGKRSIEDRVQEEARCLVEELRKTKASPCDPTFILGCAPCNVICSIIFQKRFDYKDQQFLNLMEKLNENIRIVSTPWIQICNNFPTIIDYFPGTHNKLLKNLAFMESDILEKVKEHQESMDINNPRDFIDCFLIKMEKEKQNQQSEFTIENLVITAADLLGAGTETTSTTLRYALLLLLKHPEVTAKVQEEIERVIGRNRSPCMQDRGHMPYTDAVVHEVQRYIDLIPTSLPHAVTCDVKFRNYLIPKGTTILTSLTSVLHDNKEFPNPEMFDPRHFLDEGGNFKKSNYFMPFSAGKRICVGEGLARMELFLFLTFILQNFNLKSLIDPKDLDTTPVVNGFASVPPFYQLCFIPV
# Outline: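 Signal comes from luciferase acting on luciferin released by CYP2C19-mediated hydroxylation of Luciferin-H EGE, 10uM (KM). Assay mix: 5nM enzyme, 50mM KPO4; 60 min at 37C with NADPH regeneration. Data normalized against 57uM ketoconazole.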
# [13] = qHTS Assay for Identification of Small Molecule Agonists for Thrombopoietin (TPO) Signaling Pathway (AID 917); conditions: TPO signaling pathway reporter cells, agonist qHTS, stimulated with TPO at its EC50; series mostly up to 38.5 µM
# Outline: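 Cell-based luciferase reporter screen. Mouse Ba/F3 line stably expressing human TPO receptor; IL-3 removed overnight before plating. Co-treatment with compound and EC50 TPO (26 pM), 24 hrs at 37 C, then luminescence.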
# [14] = target: Muscarinic acetylcholine receptor M1 (Rattus norvegicus) (UniProt P08482); experiment: qHTS Assay for Antagonists of Acetylcholine Muscarinic M1 Receptor: Measurement of IP-One Response (AID 944); conditions: CHO-M1 cells, IP-One HTRF, antagonist mode; series mostly up to 46.1 µM; also: nearly all actives have a fitted effect of over 75% in size
# Sequence of Muscarinic acetylcholine receptor M1 (Rattus norvegicus) (P08482 whole entry, looked up): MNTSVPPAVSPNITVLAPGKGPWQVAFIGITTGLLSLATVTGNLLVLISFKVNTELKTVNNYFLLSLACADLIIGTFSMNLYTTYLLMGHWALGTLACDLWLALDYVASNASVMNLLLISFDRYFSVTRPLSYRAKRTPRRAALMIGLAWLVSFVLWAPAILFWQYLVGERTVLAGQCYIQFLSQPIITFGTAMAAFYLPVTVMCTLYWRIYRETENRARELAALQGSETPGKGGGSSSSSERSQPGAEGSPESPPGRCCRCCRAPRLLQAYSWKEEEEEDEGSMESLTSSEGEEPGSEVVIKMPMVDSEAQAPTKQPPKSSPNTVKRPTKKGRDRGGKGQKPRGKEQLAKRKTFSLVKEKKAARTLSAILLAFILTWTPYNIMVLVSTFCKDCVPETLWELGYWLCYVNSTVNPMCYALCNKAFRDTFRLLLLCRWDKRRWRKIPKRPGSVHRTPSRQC
# Outline: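 Read-out: HTRF competition between d2-IP1 and Eu-cryptate anti-IP1 antibody, emission 620 and 665 nm. Stimulus was carbachol, EC80 (200 nM), for 30 min in M1-CHO cells (rat receptor), after 10 min compound pre-treatment.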
# [15] = target: Pyruvate kinase PKM (Homo sapiens) (UniProt P14618); experiment: qHTS Assay for Activators of Human Muscle Pyruvate Kinase (AID 954; active = well fitted curve in the direction sought with a large enough effect, not every such curve was filed as active); conditions: purified human muscle pyruvate kinase, luciferase-coupled luminescence, 1 h; series mostly up to 57.5 µM
# Sequence of Pyruvate kinase PKM (Homo sapiens) (P14618 whole entry, looked up): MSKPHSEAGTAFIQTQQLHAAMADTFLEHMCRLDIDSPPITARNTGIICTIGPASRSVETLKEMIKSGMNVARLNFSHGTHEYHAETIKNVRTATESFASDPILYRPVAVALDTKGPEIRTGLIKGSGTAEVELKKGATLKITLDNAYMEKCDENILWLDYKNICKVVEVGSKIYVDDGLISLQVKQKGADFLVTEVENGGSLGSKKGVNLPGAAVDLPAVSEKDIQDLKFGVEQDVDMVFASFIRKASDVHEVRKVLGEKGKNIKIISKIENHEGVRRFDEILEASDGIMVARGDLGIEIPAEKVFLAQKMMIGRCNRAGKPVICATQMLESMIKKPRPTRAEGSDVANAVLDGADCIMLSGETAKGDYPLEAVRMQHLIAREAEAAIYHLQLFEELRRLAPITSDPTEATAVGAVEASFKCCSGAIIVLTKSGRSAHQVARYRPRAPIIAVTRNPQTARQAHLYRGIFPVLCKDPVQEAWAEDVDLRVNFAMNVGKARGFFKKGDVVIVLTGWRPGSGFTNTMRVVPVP
# Outline: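 PKM2, human, >95% pure, 0.1 nM; PEP 0.5 mM (Km), ADP 0.1 mM; 50 mM imidazole pH 7.2, 50 mM KCl, 0.01% Tween 20, 0.05% BSA; 1 h RT; luciferase luminescence readout.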
# [16] = target: alpha-glucosidase (Oryza sativa, rice) (UniProt Q653V4); experiment: Counterscreen for Glucocerebrosidase Inhibitors: qHTS Assay for Rice alpha-Glucosidase at pH 5.0 (AID 997); conditions: rice alpha-glucosidase enzyme activity; series mostly up to 76.9 µM
# Outline: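 Endpoint fluorogenic assay at pH 5.0: compounds (0.7 nM to 77 uM) titrated against 4 nM rice enzyme and 400 uM 4-MU-alpha-glucoside for 20 min at room temperature; NaOH/glycine stop, read ex 365/em 440 nm, Hill-fitted AC50.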
# [17] = target: Cytochrome P450 3A4 (Homo sapiens) (UniProt P08684); experiment: qHTS Assay for Activators of Cytochrome P450 3A4 (AID 885); conditions: recombinant CYP3A4, Luciferin-PPXE luminescence, 60 min; series mostly up to 11.4 µM; also: nearly all actives have a fitted effect of over 65% in size
# Sequence of Cytochrome P450 3A4 (Homo sapiens) (P08684 whole entry, looked up): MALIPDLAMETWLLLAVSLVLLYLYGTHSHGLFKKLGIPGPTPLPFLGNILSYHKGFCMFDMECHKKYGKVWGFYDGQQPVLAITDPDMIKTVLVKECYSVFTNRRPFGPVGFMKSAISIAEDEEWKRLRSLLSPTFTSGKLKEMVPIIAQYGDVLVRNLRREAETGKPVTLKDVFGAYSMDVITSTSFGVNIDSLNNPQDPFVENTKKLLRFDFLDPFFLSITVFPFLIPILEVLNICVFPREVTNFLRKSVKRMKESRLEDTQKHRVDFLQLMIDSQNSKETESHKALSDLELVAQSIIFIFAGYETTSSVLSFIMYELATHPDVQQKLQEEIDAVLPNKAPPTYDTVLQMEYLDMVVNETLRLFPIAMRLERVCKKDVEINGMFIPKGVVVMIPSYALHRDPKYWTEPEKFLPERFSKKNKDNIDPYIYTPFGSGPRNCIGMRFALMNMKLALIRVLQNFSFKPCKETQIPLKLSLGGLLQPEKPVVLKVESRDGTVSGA
# Outline: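 Activators are scored by enhanced luminescence from CYP3A4 conversion of luciferin-PPXE (25uM, equal to KM) to luciferin, after 60 min at RT with an NADPH-regenerating system.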
# [18] = qHTS Assay for Identification of Small Molecule Antagonists for NFkB Signaling Pathway (AID 895; active = well fitted inhibition curve with a large enough effect in the signal ratio, with a control signal flat, not every such curve was filed as active; the % refers to the signal ratio; also: potency is read from the fitted curve at half-maximal effect); conditions: NFkB beta-lactamase reporter cells, FRET ratio 460/530, stimulated with 10 pM TNF alpha; series mostly up to 38.3 µM
# Outline: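 ME-180 NFkB-bla cells (beta-lactamase under NFkB response element), plated overnight, treated with compound then 10 pM TNF alpha (about EC50) for 5 hrs at 37 C. LiveBLAzer FRET read at 460/530 nm emission, 405 nm excitation.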
# [19] = target: Pyruvate kinase (Leishmania mexicana) (UniProt Q27686); experiment: qHTS Validation Assay for Inhibitors of Leishmania Mexicana Pyruvate Kinase (AID 945); conditions: purified L. mexicana pyruvate kinase, enzyme activity, E451W mutant enzyme; series mostly up to 57.5 µM
# Sequence of Pyruvate kinase (Leishmania mexicana) (Q27686 2-499 E452W): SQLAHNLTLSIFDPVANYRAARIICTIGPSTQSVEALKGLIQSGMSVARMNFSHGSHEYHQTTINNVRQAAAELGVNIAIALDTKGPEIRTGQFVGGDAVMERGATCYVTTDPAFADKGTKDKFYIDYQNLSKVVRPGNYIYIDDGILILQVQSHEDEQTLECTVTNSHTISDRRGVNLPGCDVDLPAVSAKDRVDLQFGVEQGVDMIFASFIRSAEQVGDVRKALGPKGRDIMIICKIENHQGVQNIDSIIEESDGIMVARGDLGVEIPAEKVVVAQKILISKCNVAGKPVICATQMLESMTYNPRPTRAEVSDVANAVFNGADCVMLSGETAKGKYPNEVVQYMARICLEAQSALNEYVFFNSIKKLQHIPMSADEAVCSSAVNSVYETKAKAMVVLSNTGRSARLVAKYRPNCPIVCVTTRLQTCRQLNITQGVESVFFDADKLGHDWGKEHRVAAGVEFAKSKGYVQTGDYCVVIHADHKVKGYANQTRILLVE
# Outline: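 Read-out: luminescence from PKLight stop/detection reagent, data normalized to DMSO. Reaction: 0.2 nM E451W LmPYK, 0.5 mM PEP, 0.1 mM ADP, pH 7.2, 1 h room temperature.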
# [20] = target: Alpha-galactosidase A (Homo sapiens) (UniProt P06280); experiment: Counterscreen for Glucocerebrosidase Inhibitors: qHTS Assay for Human alpha-Galactosidase at pH 4.5 (AID 992); conditions: purified enzyme, fluorogenic substrate; series mostly up to 76.9 µM
# Sequence of Alpha-galactosidase A (Homo sapiens) (P06280 whole entry, looked up): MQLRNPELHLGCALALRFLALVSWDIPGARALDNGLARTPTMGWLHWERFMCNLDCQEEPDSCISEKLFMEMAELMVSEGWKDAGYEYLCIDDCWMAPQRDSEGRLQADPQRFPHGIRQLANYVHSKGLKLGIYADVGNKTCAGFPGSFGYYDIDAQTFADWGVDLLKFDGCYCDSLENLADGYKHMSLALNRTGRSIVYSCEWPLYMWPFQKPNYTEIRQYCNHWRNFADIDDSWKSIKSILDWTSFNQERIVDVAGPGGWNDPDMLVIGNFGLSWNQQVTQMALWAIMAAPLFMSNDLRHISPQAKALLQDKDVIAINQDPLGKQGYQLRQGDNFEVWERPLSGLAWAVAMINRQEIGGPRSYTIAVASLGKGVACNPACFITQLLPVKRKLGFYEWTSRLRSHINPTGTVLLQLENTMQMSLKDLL
# Outline: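 Fluorogenic 4-MU alpha-D-galactoside (80 uM) hydrolysis, 2 nM enzyme, pH 4.5 citrate buffer + 0.005% Tween-20; 20 min RT; NaOH/glycine pH 10 stop; Ex365/Em440. Compounds titrated 0.7 nM–77 uM; Hill-equation AC50.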
SMILES,"activity change, negative = inhibition [1]",Potency [2],"activity change, negative = inhibition [3]","activity, negative = inhibition [4]",Potency [5] [µM],Potency [6] [µM],Potency [7],Potency [8],outcome [9],Potency [10],Potency [11],Potency [12],outcome [13],Potency [14],outcome [15],Potency [16],Potency [17],Potency [18],outcome [19],outcome [20]
CSc1nc(N)c2ncn([C@@H]3O[C@@H](COP(=O)(O)OP(=O)(O)OP(=O)(O)O)[C@@H](O)[C@H]3O)c2n1,18.4% [at 38 µM],inactive,0.479% [at 38 µM],-1.18% [at 38 µM],> 46,> 46,inactive,inactive,inactive,inactive,inactive,inactive,inactive,inactive,inactive,inactive,,,,
C[C@H]1CN(S(=O)(=O)c2cccc3cnccc23)CCN1,-12.4% [at 38 µM],inactive,1.25% [at 38 µM],2.7% [at 38 µM],> 46,> 46,inactive,inactive,inactive,,,,inactive,inactive,inactive,inactive,inactive,2.82 µM (active),inactive,inactive
Cc1cc(O)c(C(C)C)cc1C1(c2cc(C(C)C)c(O)cc2C)OC(=O)c2ccccc21,,,,,> 46,> 9.22,inactive,inactive,,0.316 µM (active),,3.16 µM (active),,,,,inactive,,,
CN[C@]1(C)[C@@H]2CC[C@@H](C2)C1(C)C,-7.63% [at 38 µM],inactive,-5.79% [at 38 µM],-12.2% [at 38 µM],> 46,> 46,inactive,inactive,inactive,,,inactive,,inactive,inactive,inactive,inactive,,,inactive
O=C(O)CCCC[C@H]1CCSS1,-4.68% [at 38 µM],inactive,-1.58% [at 38 µM],-7.28% [at 38 µM],> 46,> 46,inactive,inactive,inactive,inactive,,,inactive,,inactive,inactive,,inactive,,
C[C@H]1CC(C)(C)C[C@@](OCCN2CCCCC2)(c2ccccc2)C1,,,,7.87%,> 46,> 9.22,inactive,,,,0.631 µM (active),,,,,,inactive,,,
COc1cc([C@@H](O)CO)ccc1OS(=O)(=O)O,6.76% [at 38 µM],inactive,4.87% [at 38 µM],7.18% [at 38 µM],> 46,> 46,inactive,inactive,inactive,,,,inactive,,inactive,inactive,,,inactive,
CN1CCc2c(cc(O)c(O)c2Cl)[C@H](c2cccc(Cl)c2)C1,26% [at 38 µM],inactive,-25.3% [at 38 µM],-20% [at 38 µM],> 46,> 46,inactive,inactive,inactive,,,,,,inactive,inactive,,,inactive,
Oc1ccc([C@@H]2CNCc3sccc32)cc1O,-15.6% [at 38 µM],inactive,8.54% [at 38 µM],5.59% [at 38 µM],> 46,> 46,inactive,inactive,inactive,,,,,inactive,inactive,inactive,inactive,,,inactive
COc1ccc2c(c1)CCC1C2CC[C@]2(C)[C@H](NCCCCCCN3C(=O)C=CC3=O)CC[C@@H]12 (some centres not stated),-7.36% [at 38 µM],inactive,12.6% [at 38 µM],1% [at 38 µM],> 46,> 46,inactive,inactive,inactive,,,,,,inactive,inactive,,,,inactive
O=C(O)CCC(=O)N1CCC[C@H]1C(=O)O,14% [at 38 µM],inactive,7.11% [at 38 µM],-28.5% [at 38 µM],> 46,> 46,inactive,inactive,inactive,,,inactive,inactive,inactive,inactive,inactive,,,inactive,inactive
NCC[C@H]1CCC[C@H](CCN)N1,2.44% [at 38 µM],inactive,2.27% [at 38 µM],-5.59% [at 38 µM],> 46,> 46,inactive,inactive,inactive,,,,inactive,inactive,inactive,inactive,,inactive,inactive,
